“And” between values parts separate entries of the source, which are not always exact repeats. Identical values can stand only once. Among all 16,000 compounds or so, about 2,600 (16%) were called active. About 20% were inconclusive and are not listed. Calls follow the shape of the dose curve; as a rule, active = well fitted curve in the direction sought with a large enough effect; inconclusive = small, poorly fitted or top-dose-only effect, or effect the other way; inactive = no such curve, though single readings can be large or run the other way. Only a sample is shown. Some compounds were tested as several samples or in several runs, with calls that do not always agree.
target: Cytochrome P450 2D6 (Homo sapiens) (UniProt P10635); experiment: Cytochrome panel assay with activity outcomes; settings: recombinant CYP, pro-luciferin dealkylation, luminescence, p450-cyp2d6; series mostly up to 57.1 µM; activity, negative = inhibition: at the top concentration
Sequence (P10635 whole entry, looked up): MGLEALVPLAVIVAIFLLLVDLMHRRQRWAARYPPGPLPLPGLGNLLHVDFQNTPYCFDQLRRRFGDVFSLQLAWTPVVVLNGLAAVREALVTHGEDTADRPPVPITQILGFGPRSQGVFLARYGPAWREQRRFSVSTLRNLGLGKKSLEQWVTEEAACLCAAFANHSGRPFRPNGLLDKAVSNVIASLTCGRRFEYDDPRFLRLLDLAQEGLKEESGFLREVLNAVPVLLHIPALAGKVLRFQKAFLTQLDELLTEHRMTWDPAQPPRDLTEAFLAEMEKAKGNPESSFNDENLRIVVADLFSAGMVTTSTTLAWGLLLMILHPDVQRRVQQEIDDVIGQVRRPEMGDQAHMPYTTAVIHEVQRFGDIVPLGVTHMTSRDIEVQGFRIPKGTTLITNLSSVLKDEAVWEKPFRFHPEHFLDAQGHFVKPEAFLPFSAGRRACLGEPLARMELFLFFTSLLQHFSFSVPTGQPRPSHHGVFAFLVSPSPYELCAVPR
% is scaled to controls: 0 for no effect and ±100 for the full control effect.

Compound | activity, negative = inhibition | AC50
CCSc1nnc(NC(=O)Cc2ccc(OC)c(OC)c2)s1 | 6.23% (inactive) | –
Nc1ncnc(N(c2ccccc2)C2CCCCC2)c1[N+](=O)[O-] | 19.7% (inactive) | –
C#CCCCO/N=C1/C[C@@H](O)[C@@H](O)[C@@H]2[C@H]3C(=O)N(c4ccc(F)cc4F)C(=O)[C@@H]3CC[C@@H]12 | 8.28% [at 11.4 µM] (inactive) | –
Cc1ccc(C(=O)Nc2ccc(N3CCOCC3)nc2)cc1 | -1.74% (inactive) | –
COc1ccc(CNc2nc3nc4c(c(=O)n3[nH]2)CCC4)cc1 | 3.53% (inactive) | –
C=CCN(CC=C)C(=S)NC(=O)c1ccc(OC)c(Br)c1 | – | 0.708 µM (active)
COCOc1cc(OC)ccc1C(=O)/C=C\c1ccc2c(c1)OCO2 | – | 3.98 µM (active)
C[C@H]1O[C@@H](CC(=O)O)Cc2c1c(O)c1c(O)cc(-c3cc(=O)c4c(=O)c5c(c(=O)c=4c3=O)C[C@H](CC(=O)O)O[C@@H]5C)c(O)c1c2O | -3.88% [at 11.4 µM] (inactive) | –
COc1ccc(C(C(=O)NC2CCCCC2)N(C(=O)Cc2c[nH]c3ccccc23)c2ccc(NC(C)=O)cc2)cc1OC (stereo unspecified) | -30.5% (inactive) | –
CCOc1ccc(-c2nnc3ccc(SC)nn23)cc1 | -16.4% (inactive) | –
COC(=O)[C@H](CCSC)NC(=O)C/C=C\[C@@H](C)CO | 4.64% [at 11.4 µM] (inactive) | –
CCc1ccccc1N1C(=O)c2cccc3c(N4CCOCC4)c([N+](=O)[O-])cc(c23)C1=O | 2.74% (inactive) | –
CCOC(=O)c1c(NC(=O)c2c(Br)cnn2C)c(C#N)nn1-c1ccccc1 | 4.17% (inactive) | –
CCc1ccc(OCC(=O)NC(=S)Nc2ccc(F)cc2)c(Br)c1 | -16.7% (inactive) | –
Cc1nn(C(C)C(=O)N2CCc3ccccc32)c(C)c1[N+](=O)[O-] (stereo unspecified) | -3.76% (inactive) | –
CC1CCN(c2cc(N3CCC(C)CC3)c([N+](=O)[O-])cc2/C=C(\C#N)c2nn(-c3ccccc3)c(N)c2C#N)CC1 | 9.51% (inactive) | –
COc1ccccc1-c1cncnc1NCc1cccs1 | – | 15.8 µM (active)
Cc1ccc(S(=O)(=O)CC#CCOC(=O)c2ccc([N+](=O)[O-])cc2)cc1 | – | 12.6 µM (active)
Cc1cnc(CNc2ccnc(-c3ccccc3C(F)(F)F)n2)cn1 | -3.39% (inactive) | –
N#C/C(=C\c1ccc(O)c(O)c1)C(=O)OCCc1cccs1 | – | 12.6 µM (active)
Cc1onc(-c2ccccc2Cl)c1C(=O)Nc1nnc(Cc2ccc(Cl)cc2)s1 | -19.9% (inactive) | –
Nc1nc(Br)c2ccccc2c1-c1ccc(F)cc1 | -9.97% (inactive) | –
CN1CCN(c2ncc3nc(-c4ccccc4)c(=O)n(Cc4ccc(F)cc4)c3n2)CC1 | -0.95% (inactive) | –
S=c1c2[nH]cnc2ncn1CCSc1ncnc2nc[nH]c12 | 8.54% [at 11.4 µM] (inactive) | –

Compound | activity, negative = inhibition | AC50
COc1cccc(NC(=S)NN2CCN(C)CC2)c1 | -18.7% (inactive) | –
c1ccc2cc(NCNc3ccc4ccccc4c3)ccc2c1 | – | 1 µM (active)
CCOC(=O)NC(NC(=O)OCC)C(=O)c1ccc(F)cc1 | 3.08% (inactive) | –
Cc1nn(C(C)C(=O)Nc2sc3c(c2C#N)CCCC3)c(C)c1[N+](=O)[O-] (stereo unspecified) | 1.12% (inactive) | –
CC(C)Oc1ccc2ccccc2c1C=O | -4.59% (inactive) | –
O=c1c(-c2ccccc2)nc2cnc(N3CCNCC3)nc2n1-c1ccccc1 | -14.5% (inactive) | –
COc1ccccc1CNc1ncncc1-c1cccc(C#N)c1 | – | 15.8 µM (active)
COc1ccc(-c2cc(C(F)(F)F)n3nc(C(=O)N4CCCCC4)cc3n2)cc1 | -17.1% (inactive) | –
Cc1cccc(CNc2cc(-c3ccoc3)ncn2)c1 | – | 25.1 µM (active)
CN1CCN(C2CC(=O)N(Cc3ccc(N4CCCC4=O)cc3)C2=O)CC1 (stereo unspecified) | 2% (inactive) | –
CCCC1CCC(c2ccc(C(N)=O)cc2)CC1 (stereo unspecified) | 22.9% (inactive) | –
Cc1sc2nc(C3CC3)nc(SCC(=O)N3CC(=O)Nc4ccccc43)c2c1C | -27.5% (inactive) | –
COc1cc(Cn2cnnn2)ccc1O | -11.4% (inactive) | –
C(=N\n1cnnc1)/c1cccn1-c1ccccc1 | -27.9% (inactive) | –
CCCOC(=O)c1ccc(NC(=O)c2cn(CC)c3nc(C)ccc3c2=O)cc1 | -27.3% (inactive) | –
CC[C@]1(O)C[C@@H]2CN(CCc3c([nH]c4ccccc34)[C@](C(=O)OC)(c3cc4c(cc3OC)N(C)[C@H]3[C@](O)(C(=O)OC)[C@@H](C(=O)OC)[C@@]5(CC)C=CCN6CC[C@@]43[C@@H]65)C2)C1 | 6.57% (inactive) | –
N#Cc1ccccc1-c1ccc2ncnc(N3CCNCC3)c2c1 | – | inactive
Cc1nn(C)c(C)c1CNC(=O)c1cnn2c1NC(c1ccccc1)CC2C(F)(F)F (stereo unspecified) | -20.7% (inactive) | –
COc1ccc(NC(=O)N2CCC3(CC2)CCN(C(=O)c2ccco2)CC3)cc1 | 0.478% (inactive) | –
O=C(Nc1cccc(Cl)c1Cl)c1snnc1-c1ccccc1 | – | 10 µM (active)
O=C(CSc1nc2ccccc2c2ccccc12)c1ccccc1 | 15.3% [at 11.4 µM] (inactive) | –
O=C(NNC(=O)c1ccccc1)C(=O)N1CCCCC1 | 4.89% (inactive) | –
O=C1c2ccccc2-c2ccc(NC(=O)[C@H]3CCCC[C@@H]3C(=O)O)cc21 | -8.68% [at 11.4 µM] (inactive) | –
O=C1c2c(O)cc(O)cc2O[C@@H](c2ccc(O)c(O)c2)[C@H]1O | 7.17% (inactive) | –

Compound | activity, negative = inhibition | AC50
COc1ccc2[nH]cc(CCNc3ncncc3-c3ccccc3OC)c2c1 | – | 1.26 µM (active)
Cc1ccc(C(=O)N2C3C=CC(C3)C2(C(F)(F)F)C(F)(F)F)cc1 (stereo unspecified) | 5.65% (inactive) | –
CC(=O)Nc1ccc(N2C(=O)CC(c3ccccc3)CC2=O)cc1 | -0.454% (inactive) | –
C[C@]12CC3CC(N)(C1)C[C@@](C)(C3)C2 | – | inactive and 316 nM (active)
O=C(COc1ccc2ccccc2c1)N1CCN(C(=O)c2cccnc2)CC1 | 7.67% (inactive) | –
Cc1ccc(NC(=O)Nc2ncccc2C)cc1 | -25.7% (inactive) | –
COc1cc2c3cc1Oc1cc(ccc1O)C[C@@H]1c4c(cc(OC)c(O)c4Oc4ccc(cc4)C[C@H]3[N+](C)(C)CC2)CC[N+]1(C)C | 8.34% [at 11.4 µM] (inactive) | –
CC(C)C1NC(=S)N(Cc2ccccc2)C1=O (stereo unspecified) | 10% (inactive) | –
O=S(=O)(c1ccccc1)N1CCCC1c1nc2ccccc2s1 (stereo unspecified) | -27.6% (inactive) | –
c1ccc(CNc2ncnc3ccc(-c4cccnc4)cc23)cc1 | – | 10 µM (active)
CCC(Sc1nc(=O)cc(N)n1CCc1ccccc1)C(=O)Nc1ccccc1C#N (stereo unspecified) | – | 15.8 µM (active)
CCOC(=O)C1=C(c2ccccc2)N=c2s/c(=C\c3ccc(O)cc3)c(=O)n2C1c1cccs1 (stereo unspecified) | -6.93% (inactive) | –
COc1cccc([C@H](O)Cn2cc(-c3ccc(CON=C(C)C)cc3)nn2)c1 | 4% [at 11.4 µM] (inactive) | –
COCC(=O)N1CCC2(CC1)CN(C(c1ccccc1)c1ccccc1)C2 | – | 2.51 µM (active)
Cn1c(/C(C#N)=C(\O)c2ccc(S(=O)(=O)N3CCCCC3)cc2)nc2ccccc21 | 17.4% (inactive) | –
CCN(c1ccc(NC(=O)COC(=O)c2ccc3ccccc3n2)cc1)C(C)C | -23.3% (inactive) | –
Cc1ccc(NC(=O)c2ccc(NCC3CCCO3)c([N+](=O)[O-])c2)cc1Cl (stereo unspecified) | -20.3% (inactive) | –
COc1ncc2ncc(=O)n(C)c2n1 | -2.66% (inactive) | –
CC(=O)c1cc(CC=C(C)C)c(O)cc1O | – | 14.1 µM (active)
Cc1ccc2nc(NC(=O)CSc3nc4c(c(=O)n3C)SC(C)C4)sc2c1 (stereo unspecified) | -9.43% (inactive) | –
CCc1ccccc1OC[C@@H](O)CN[C@H]1CCCc2ccccc21 | 5.6% (inactive) | –
O=C(Nc1c[nH]c(=O)[nH]c1=O)Oc1ccccc1 | -9.58% [at 11.4 µM] (inactive) | –
Fc1ccc(-c2cnc(-c3cccs3)o2)cc1 | – | 28.2 µM (active)
Cc1ccc(SCC(=O)NNC(=O)C2CCCCC2)cc1 | -7.86% (inactive) | –

Compound | activity, negative = inhibition | AC50
O=C(c1coc2ccccc2c1=O)N1CCN(c2cccc(C(F)(F)F)c2)CC1 | -4.44% (inactive) | –
CCCc1c(O)c2ccccc2n(-c2ccccc2)c1=O | – | inactive
COc1ccc(CNc2ncncc2-c2ccc(C(=O)N(C)C)cc2)c(OC)c1 | – | 20 µM (active)
COc1ncc2nc(C)c(=O)n(CCC#N)c2n1 | 6.73% (inactive) | –
N#CCCn1c(=O)c(-c2ccc(Cl)cc2)nc2cnc(N3CCOCC3)nc21 | 7.8% (inactive) | –
Cc1cc2nc(C3CCCN(C(=O)NCc4ccccc4)C3)[nH]c2cc1C (stereo unspecified) | – | 5.01 µM (active)
C#C[C@]1(O)CC[C@@H]2[C@H]3CCc4cc(OC)ccc4[C@@H]3CC[C@@]21C | 0.842% [at 25.6 µM] (inactive) | –
CC(Oc1ccccc1)C(=O)Nc1nc2c(s1)C(=O)CC(C)(C)C2 (stereo unspecified) | -26.1% (inactive) | –
CCOC(=O)CC(=O)CSc1nc(-c2cccnc2)cc(C)c1C#N | -8.95% (inactive) | –
CC(C)=C[C@H]1[C@@H](C(=O)Oc2ccccc2C(C)C)C1(C)C | 0.868% [at 11.4 µM] (inactive) | –
O=C(COc1ccccc1)Nc1ccc(-c2nnc(-c3ccco3)o2)cc1 | -15.7% (inactive) | –
O=C(Nc1cccn(Cc2ccc(F)cc2)c1=O)NC1CCCCC1 | -13.3% (inactive) | –
CCn1c(CC(=O)Nc2ccc(C)cc2)nnc1SCC(=O)Nc1nc(C)cs1 | -7.36% (inactive) | –
COc1cccc(-c2nc(N(C)Cc3ccco3)c3ccccc3n2)c1 | – | 5.01 µM (active)
CC(C)(C)c1onc(OCP(=O)(O)O)c1C[C@@H](N)C(=O)O | -0.906% (inactive) | –
COc1ccc2c(c1)Cc1cc(N=[N+]([O-])c3ccc4c(c3)Cc3cc(OC)ccc3-4)ccc1-2 | -7.57% [at 11.4 µM] (inactive) | –
Cn1cc(-c2nc3cncnc3n(Cc3ccc(F)cc3)c2=O)c2ccccc21 | 11.3% (inactive) | –
COC(=O)C1=C(C)NC(C)=C(C(=O)OC(C)C)C1c1cccc2nonc12 (stereo unspecified) | -6.81% (inactive) | –
O=C(CC1C(=O)NCCN1C(=S)Nc1ccccc1)Nc1ccc2c(c1)OCCO2 (stereo unspecified) | 4.52% (inactive) | –
COC(=O)c1[nH]c2ccc(Br)cc2c1NC(=O)CN1CCN(C2CCCCC2)CC1 | – | 1 µM (active)
CCCS(=O)(=O)N1CCCC(C(=O)N2CCN(c3ccccc3)CC2)C1 (stereo unspecified) | -9.13% (inactive) | –
O=C(NC1(C(F)(F)F)C(=O)Nc2c1c(=O)[nH]c(=O)n2-c1ccc(F)cc1)c1cccnc1 (stereo unspecified) | 7.79% (inactive) | –
O[C@@H](COc1ccc(Cl)cc1Cl)CN1CCCC1 | – | 0.316 µM (active)
COc1ccc(NC(=O)N2CCCC3(CCN(C(=O)c4cccn4C)CC3)C2)cc1 | 3.7% (inactive) | –

From PubChem BioAssay AID1851 (National Center for Advancing Translational Sciences (NCATS), 2009)
